hDAT+cocaine: human DAT dopamine uptake with cocaine, either direction; Q01959; B-score at 10 µM; 110,000 tested, 1.3% active; LLC-PK1 hDAT cells, [14C]-dopamine uptake with cocaine IC80; actives deviate in either direction;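 active = Z score or B-score, a plate-position-corrected score, falls beyond the plate's 99.7% confidence bounds, in either direction; inactive = both scores lie inside the 99.7% bounds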;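 also: scored against the spread of the other compound wells on the same plate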
Target sequence (Q01959 whole entry, looked up): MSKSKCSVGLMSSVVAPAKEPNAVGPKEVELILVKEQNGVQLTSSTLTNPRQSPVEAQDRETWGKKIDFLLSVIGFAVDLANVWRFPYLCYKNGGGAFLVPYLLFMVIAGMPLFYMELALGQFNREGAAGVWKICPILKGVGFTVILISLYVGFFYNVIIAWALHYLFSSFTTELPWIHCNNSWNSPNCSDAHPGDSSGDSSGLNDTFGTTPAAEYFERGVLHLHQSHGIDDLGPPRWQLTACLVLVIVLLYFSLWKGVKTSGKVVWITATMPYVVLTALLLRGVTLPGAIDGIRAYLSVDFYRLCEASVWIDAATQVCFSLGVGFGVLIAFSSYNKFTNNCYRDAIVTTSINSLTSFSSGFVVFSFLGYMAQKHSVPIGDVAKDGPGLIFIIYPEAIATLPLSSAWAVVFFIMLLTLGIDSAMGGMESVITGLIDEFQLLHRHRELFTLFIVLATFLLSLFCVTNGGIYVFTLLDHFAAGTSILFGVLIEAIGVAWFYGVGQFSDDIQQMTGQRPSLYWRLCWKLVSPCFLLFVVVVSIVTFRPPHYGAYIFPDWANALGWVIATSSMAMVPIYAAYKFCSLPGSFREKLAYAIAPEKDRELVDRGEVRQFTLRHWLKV
MRP-1 activ: activates MRP-1. H69AR cells + doxorubicin, viability rescue, CellTiter-Glo. viability increase, % at 10 µM. 140,000 tested, 0.61% active. AID 799;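 active = viability gain under doxorubicin at or above a set limit, the compound median plus 3 SD, cut at about 4.7% in these data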;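 also: MRP-1 overexpressing cells given doxorubicin 25 µM after compound pretreatment; 18-22 h compound pretreatment then 72 h with doxorubicin before readout; 0% = doxorubicin-only wells and 100% = vehicle-treated cells without doxorubicin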
MRP reversal: MRP-mediated drug resistance reversal. H69AR cells + 2 uM doxorubicin, CellTiter-Glo, 72 h. differential viability (reversal), % at 10 µM. 85,000 tested, 0.04% active. AID 602;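 active = viability drop by adding the cancer drug above about 55%, with treated viability meeting a 40% cutoff, limit read from the data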;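 also: viability without doxorubicin minus viability with 2 µM doxorubicin for each compound; larger differential means the compound sensitizes cells more to doxorubicin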
* = called active by the depositor; . = not tested or not shown. Rows were chosen to be rich in hits. Some 1.5% of all compounds tested hit in one or more screens of this group.

SMILES	hDAT+cocaine	MRP-1 activ	MRP reversal
COc1ccc(OC(=O)c2cc(S(=O)(=O)N3CCCC3)ccc2Cl)cc1	-2.3*	-1	3
O=C(NCc1nc2ccccc2[nH]1)C1=C[C@@H](c2ccc(Br)cc2)C[C@@H](OCCCCO)O1	0.21	.	.
CC(=O)Nc1cccc(-c2nnc(-c3ccccc3)o2)c1	-8.4*	0	-6
CCCCNC(=O)CSc1nc2ccccc2c(=O)n1CC1COc2ccccc2O1 (centres undefined)	-0.26	-5	-11
CC1CC(NC(=O)c2cnc3n(c2=O)CCS3)CC(C)(C)C1 (centres undefined)	-2.6*	.	8
CCCCCc1ccc(S(=O)(=O)NCCc2ccncc2)cc1	-1.2	-1	8
Cc1ccc(-c2noc(CCC(=O)NCc3ccc4c(c3)OCO4)n2)cc1	1.2*	-4	-8
CCC1CCCCN1C(=S)NC1CCCCC1 (centres undefined)	.	-1	.
CCOc1cccc(-c2cc(-c3n[nH]c(=S)n3CC)c3ccccc3n2)c1	2.4*	-3	.
CC(=O)Nc1ccc2[nH]c(C)c(CC=C(Cl)Cl)c(=O)c2c1	1	6.8*	-6
S=c1[nH]nc(COc2ccc(Cl)cc2)o1	-0.12	4.9*	6
CCOc1ccc(S(=O)(=O)N2c3ccccc3CC2C)cc1 (centres undefined)	-2.7*	-6	-29
O=C(Cn1c(COc2ccc(Cl)cc2)nc2ccccc21)NCC(F)(F)F	.	5.6*	.
O=C(NCc1cccnc1)[C@@H]1CC=C[C@@H]2CCN(Cc3ccccc3)C(=O)[C@@H]21	0.097	.	.
COc1cccc(/C=N/N2C(=O)CSC2=S)c1O	.	8.0*	.
Cc1nn(CCC(N)=S)c2nc(-c3cccs3)cc(C(F)(F)F)c12	.	2	.
Cc1ccc(C)c(NC(=O)CCc2ccc(S(=O)(=O)NC3CCCCC3)cc2)c1	1.1	0	.
CCCCCCCOc1ccc(-c2ccc(C#N)cn2)cc1	.	5.1*	.
CCC(=O)NC(Nc1ccccn1)(C(=O)OC)C(F)(F)F (centres undefined)	.	-1	.
COCCN1CCN(C(=O)c2ccc3c(c2)S(=O)(=O)c2ccccc2C3=O)CC1	-0.16	.	.
Cc1ccc(S(=O)(=O)Nc2cc(C(=O)Nc3cc(C)cc(C)c3)ccc2Cl)cc1	-0.43	-2	.
CC1=C(C(=O)OC(C)C)C(c2cccs2)C(C(=O)OC(C)C)=C(C)N1	.	-2	.
CN1/C(=C/C2CC(=O)N(c3ccc([N+](=O)[O-])cc3)C2=O)C(C)(C)c2ccccc21 (centres undefined)	2.9*	0	11
CCc1ccc2[nH]c(=O)c(CN(Cc3ccco3)S(=O)(=O)c3ccc4c(c3)OCCO4)cc2c1	0.17	-4	-4
C=C1C(=O)[C@@]23[C@H](O)C[C@@H]4C(C)(C)CC[C@H](O)[C@]4(C)[C@@H]2C[C@H](O)[C@@H]1[C@H]3O	-4.8*	-4	.
SMILES	hDAT+cocaine	MRP-1 activ	MRP reversal
COc1ccc(OC)c(NC(=O)C(=O)N/N=C/c2ccccc2[N+](=O)[O-])c1	-0.68	-3	.
O=C1CC(c2ccco2)CC(O)=C1C=Nc1cc(Cl)ccc1O (centres undefined)	-8.5*	-2	-3
Cc1ccc(CC(=O)NCc2ccc3c(c2)OCO3)cc1	-1.9	-1	-3
C/C(=N\NC(=O)c1ccccc1O)C1C(=O)c2ccccc2C1=O	-3.7*	-5	.
CC(C)Oc1cccc(C(=O)NC(=S)Nc2ccccc2)c1	.	-3	.
CCCC1CCc2c(sc(N)c2C(N)=O)C1 (centres undefined)	-0.092	-1	-8
O=[N+]([O-])c1ccc(CN2CCOCCOCCOCC2)cc1	.	-1	.
Cc1ccc2nc(/N=C(\N)NC(=O)N3c4ccccc4Sc4ccccc43)nc(C)c2c1	.	8.7*	.
CN1/C(=C\C(=S)NC(=O)c2ccc([N+](=O)[O-])cc2)C(C)(C)c2ccccc21	.	-1	.
CC(NC(=O)Nc1cccnc1)(C(F)(F)F)C(F)(F)F	-1.1	2	-1
CCOC(=O)CSc1nnc2c(n1)C1(C)CCC2C1(C)C (centres undefined)	0.0077	-2	.
Cc1ccc(C)c(N2CCN(c3nnnn3-c3ccccc3)CC2)c1	1.1	-4	-48
CC(C)(C)C(=O)c1sc(Nc2ccccc2)nc1N	1.3*	-5	-18
Cc1ccc2c(c1)C(c1ccc(F)cc1)N(C(=O)c1cc3ccccc3oc1=O)CC(=O)N2 (centres undefined)	.	-2	.
Cc1noc(C)c1CSCC(=O)N1CCN(c2ccc([N+](=O)[O-])cc2)CC1	0.68	-3	-3
Cc1ccnc(NC(=O)COc2c(C)cc(C)cc2[N+](=O)[O-])c1	.	-1	.
COc1ccc(OC)c(CNC(=O)CCN2C(=O)COc3ccccc32)c1	1.6*	-4	1
Cc1nn(Cc2ccc(F)cc2)c(C)c1NC(=O)c1cnn2c1NC(c1ccccc1)CC2C(F)(F)F (centres undefined)	0.092	-1	9
Cc1cccc(CN2C(=O)N/C(=C/c3cc(C)n(-c4cc(C)ccn4)c3C)C2=O)c1	1.8	1	.
COc1ccc(N2C(=O)C(CC(=O)Nc3ccccc3)N(Cc3cccs3)C2=O)cc1 (centres undefined)	0.87	.	.
CCOC(=O)CC(NC(=O)C1c2ccccc2Oc2ccccc21)c1ccccc1Cl (centres undefined)	.	-3	.
CCOC(=O)c1cccc(COC(=O)c2cccc(-c3nnc(-c4ccccc4)o3)c2)c1	.	0	.
Cc1ccc(C(C)C)c(OCc2nc(-c3nonc3N)no2)c1	-0.82	6.4*	9
CC(/C=C1\SC(=O)N(CCCC(=O)O)C1=O)=C\c1ccccc1	.	-3	.
CC1(C)CC(=O)C2=C(C1)OC(N)=C(C#N)C21CCC2(CC1)OCCO2	23*	-1	12
SMILES	hDAT+cocaine	MRP-1 activ	MRP reversal
COc1cccc(/C=N/NC(=O)CSc2ccccc2C)c1O	.	3	.
CCc1[nH]c(=O)c(C#N)c2c1CCCC2	.	-2	6
Cc1cccc(-n2c(C)cc(/C=C3\C(=N)N4N=C(CC(C)C)SC4=NC3=O)c2C)c1	.	0	.
COc1ccccc1NC(=O)NCCCl	-2.4*	-1	8
CCC(C)(C)n1c(=O)[nH]c2c(c1=O)CCC2	3*	1	-5
Cc1ccc(Nc2nnc(SC3CCOC3=O)s2)c(C)c1 (centres undefined)	.	-2	.
O=C(Nc1ccc(N2CCCC2)c(S(=O)(=O)Nc2cccc(C(F)(F)F)c2)c1)c1cccs1	.	-2	.
COc1cc(O)c(C(CCN2CCN(c3ccccc3)CC2)c2cc(OC)c(OC)c(OC)c2)c(OC)c1 (centres undefined)	-0.26	.	.
COC(=O)Nc1ccc(S(=O)(=O)Nc2ccc(O)cc2)cc1	-0.025	-3	60*
Cc1ccc(-c2nnn(CC(=O)N(c3ccccc3F)C(C(=O)NCC3CCCO3)c3c[nH]c4ccccc34)n2)cc1 (centres undefined)	1	8.2*	.
COC(=O)c1cc(O)cc(OC)c1Oc1cc(C)cc(O)c1C(=O)O	-0.077	.	.
COc1cccc(CNS(=O)(=O)/C=C/c2ccc3c(c2)OCO3)c1	-0.12	-3	.
CCC(C)c1ccc2oc(-c3ccc(NC(=O)c4ncn[nH]4)cc3)nc2c1 (centres undefined)	-0.5	-1	-10
Cc1ccc(CNn2cnnc2SCc2ccc(F)cc2)cc1	0.21	-3	3
Cc1ccc(/C(N)=N/OC(=O)N2CCOCC2)cc1	-0.038	-6	.
COc1ccc2[nH]c(C)c(C(=O)CN3CCc4cc(OC)c(OC)cc4C3)c2c1	0.15	-4	.
COc1ccccc1NC(C)=O	0.86	-1	17
